Source: PubChem BioAssay
FLuc modulator = inhibits or activates purified firefly luciferase, miR-21 counter-screen; P08659; purified FLuc, Km substrates, luminescence inhibition; Potency, µM (highest dose often 57.5 µM), for inactives: top-dose activity change, negative = inhibition, most hits filed as inhibitors; 360,000 tested, 6.9% active; AID 588342;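 also: plate controls were vehicle for no effect and reference inhibitor for full effect; nearly all actives have a fitted effect of over 55% in size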
Target sequence (P08659 whole entry, looked up): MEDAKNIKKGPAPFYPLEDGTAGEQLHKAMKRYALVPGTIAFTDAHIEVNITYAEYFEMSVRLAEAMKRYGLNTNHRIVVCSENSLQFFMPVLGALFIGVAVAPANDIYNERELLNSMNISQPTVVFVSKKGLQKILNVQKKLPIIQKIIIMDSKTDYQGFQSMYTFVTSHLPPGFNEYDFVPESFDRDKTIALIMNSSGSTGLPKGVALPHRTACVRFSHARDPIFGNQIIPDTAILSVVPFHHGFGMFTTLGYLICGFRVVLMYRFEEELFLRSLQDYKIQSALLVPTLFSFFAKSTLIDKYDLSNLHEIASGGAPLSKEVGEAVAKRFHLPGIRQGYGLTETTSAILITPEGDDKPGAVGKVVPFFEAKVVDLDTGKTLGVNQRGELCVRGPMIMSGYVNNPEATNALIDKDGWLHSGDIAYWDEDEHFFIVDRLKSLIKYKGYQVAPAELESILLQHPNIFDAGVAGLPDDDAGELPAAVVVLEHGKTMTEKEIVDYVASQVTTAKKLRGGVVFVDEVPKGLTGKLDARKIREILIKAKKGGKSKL
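Purified P. pyralis luciferase (10nM final) with 10uM D-luciferin and 10uM ATP (Km levels) in 50mM Tris acetate pH 7.5, 10mM Mg acetate, 0.01% Tween-20, 0.05% BSA; qHTS 6-point titration, ~60 µM downward; luminescence read.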
ELG1 genotox = genotoxicity induction in ELG1-luciferase HEK293T cells | 330,000 tested, 1.3% active | HEK293T ELG1-luciferase reporter, luminescence, 16 h | AID 504466 | Potency, µM (highest dose often 46 µM), for the others: at the highest dose activity change, positive = activation, hits mostly activators; also: % of control where 0% means no effect; nearly all actives have a fitted effect of over 60% in size
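Cells (2,000/well) expressing the ELG1-luciferase fusion are dosed by pin tool and kept 16 hr at 37 °C, 5% CO2. Signal comes from ONE-Glo luciferase reagent after 30 min at room temperature.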
Rab9 prom act = activators of Rab9 promoter. Huh7 Rab9 promoter-luciferase reporter, luminescence, 24 h. Potency, µM (top dose mostly 9.22 µM), for inactives: top-dose activation, negative = inhibition, usual class: activators. 320,000 tested, 2.8% active. AID 485297; also: % of control where 0% means no effect; nearly all actives have a fitted effect of over 60% in size
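Huh7 cells stably carrying Rab9 promoter–luciferase reporter, plated 1500 cells/well, compound added after 2 h and incubated 24 h at 37 °C; luciferase luminescence then read after 10 min with detection reagent.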
NPC1 promoter act = activators of NPC1 promoter; Huh7 NPC1 promoter luciferase reporter, 24 h; Potency, µM (doses to about 9.22 µM), for inactives: top-dose activation, most hits filed as activators; 320,000 tested, 2.4% active; AID 485313; also: % of control where 0% means no effect; nearly all actives have a fitted effect of over 60% in size
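Stable NPC1-promoter luciferase Huh7 line; cpd (DMSO) 24 h, 37 °C, 5% CO2; Amplite luciferase reagent 10 min RT; luminescence readout. qHTS format.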
SMN2 splice up = increases expression of the SMN2 splice variant. 210,000 tested, 2.8% active. HEK293 SMN2-luciferase splicing reporter, luminescence, 30-36 h. Potency, µM (top dose mostly 46.1 µM), without a hit: at the top dose activity change, positive = activation, usual class: activators. AID 1458; also: % of control where 0% means no effect; nearly all actives have a fitted effect of over 55% in size
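HEK293 cells carry an SMN2 minigene-luciferase reporter in which exon 7 inclusion puts luciferase in frame. Cells were seeded at 2000 cells/well, attached for 10-12 hours, then exposed to compounds for 30-36 hours at 37C before ONE-Glo luminescence.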
Active calls of the source: *; ? = inconclusive; . = not tested or not shown; [ ] = remark or other dose. Compounds with a hit are over-represented: about 7.4% of the library has one in this group of screens. Calls follow the shape of the dose curve; as a rule, active = well fitted curve in the direction sought with a large enough effect; inconclusive = small, poorly fitted or top-dose-only effect, or another doubt; inactive = no such curve, though single readings can be large; an effect the other way counts as inactive or inconclusive. Potency is read from the fitted curve at half-maximal effect.

SMILES	FLuc modulator	ELG1 genotox	Rab9 prom act	NPC1 promoter act	SMN2 splice up
CC1CCc2sc(C(=O)N3CCC(C(N)=O)CC3)cc2C1 (stereo unspecified)	17µM*	?	0.5µM*	0.4µM*	.
CCc1ccc(NC2=CC(=O)C(=O)c3ccccc32)cc1	11µM*	-6%	-4%	1%	.
CC(=O)N(C)c1ccc(NC(=S)NC(=O)/C=C/c2ccco2)cc1	?	1%[9.26 µM]	-1%	1%	.
COc1ccc([C@]23Cc4cc(C#N)ccc4[C@H](O2)c2c(cc(C)n(Cc4ccccc4)c2=O)O3)cc1	-15%[11.5 µM]	.	-4%[1.84 µM]	0%[1.84 µM]	.
CCOc1ccc(NC(=O)N2CC=C(c3c[nH]c4ccccc34)CC2)cc1	-4%	.	.	.	.
CCN1C(=O)c2ccc(C(=O)Nc3cccc(C(=O)O)c3)cc2C1=O	0.27µM*	2%	?	18%	.
Nc1nc(CSC(=S)N2CCCCC2)nc(Nc2ccccc2)n1	27µM*	?	?	29%	?
Cc1occc1C(=O)N/N=C/c1ccc2c(c1)OCO2	3.8µM*	?	0.35µM*	0.5µM*	.
O=C(Nc1ccc(O)cc1)c1cccc(Oc2ccc([N+](=O)[O-])cc2)c1	-3%	-9%	-2%	-6%	.
COc1ccc(-c2nnc(NC(=O)c3c(OC)cccc3OC)s2)cc1	?	-2%	3%	4%	.
CCOc1ccc(CCNC(=O)CSc2nnnn2-c2ccccc2Cl)cc1OCC	-16%	.	.	.	-10%
CCOc1ccc(NC(=O)/C(C#N)=C/c2cn(CC(=O)O)c3ccccc23)cc1	19µM*	1%	-2%	0%	.
Cc1ccc(C2=C/C(=C/c3cccs3)C(=O)O2)cc1	0.38µM*	4%	0%	2%	-16%[1.84 µM]
C=CCn1c(C)cc(C(=O)CSc2nc3ccccc3o2)c1C	1.9µM*	1.6µM*	?	0.63µM*	?
COc1ccccc1CNc1ncnc2c1c(-c1ccccc1)cn2-c1cccc(C)c1	-3%	.	.	.	.
COc1ccc(-c2nnc(SC(C)C(=O)NNC(=O)c3ccc(C)cc3)o2)cc1 (stereo unspecified)	-19%	2%	14%	3%	-27%
CCc1ccc2[nH]c(C(=O)Nc3ccc(Br)c(C)n3)cc2c1	?	?	1.4µM*	2.2µM*	.
COc1ccc2[nH]c(-c3ccccc3)cc2c1	6µM*	?	0.89µM*	1.6µM*	.
Cc1ccc(Nc2nnc(-c3ccccc3N)o2)cc1C	2.7µM*	?	3.5µM*	3.5µM*	.
C/C(=N\Nc1ccc(F)cc1F)c1cccs1	19µM*	?	23%	6%	-3%
COc1cc(OC)c2c(=O)cc(-c3ccccc3)oc2c1	5.4µM*	23µM*	?	?	.
CCCSc1nc(SCC(=O)NCc2ccccc2)c2c3c(sc2n1)COC(C)(C)C3	8%	0%	-9%	-6%	0%
CCCCN1C(=O)CC(Nc2ccc(CC)cc2)C1=O (stereo unspecified)	13µM*	16µM*	25%	12%	?
Cc1cc(C)n(-c2ccc(C(=O)Nc3ccc4c(c3)OCCO4)cc2)n1	8.5µM*	?	?	?	17%
COC(=O)c1cc2oc3ccccc3c2n1Cc1nc(-c2ccccc2Cl)oc1C	-4%	.	.	.	1%
SMILES	FLuc modulator	ELG1 genotox	Rab9 prom act	NPC1 promoter act	SMN2 splice up
CN(C)S(=O)(=O)c1ccc(C(=O)Nc2cccc(C(=O)O)c2)cc1	21µM*	.	.	.	14%
Cc1ccc(OCC(=O)N2CCN(c3ccc([N+](=O)[O-])c(N4CCOCC4)c3)CC2)cc1	-2%	-1%	-4%	1%	4%
Cc1c(O)c2ccccc2oc1=O	-5%	1%	0%	-2%	.
CC(=O)Nc1ccc(NC(=O)c2ccccc2F)cc1	?	?	-6%[1.84 µM]	16%	?
O=C(Nc1cccc(Cl)c1)N1N=CCC1c1ccccc1 (stereo unspecified)	-3%	-3%	-1%	1%	.
CN(CC(=O)N1CCCCCC1)S(=O)(=O)c1ccccc1	?	?	?	3.2µM*	.
O=C(O)c1ccc(-n2c(/C=C\c3ccc(O)cc3)nc3ccccc3c2=O)cc1	?	.	.	.	-9%
COc1ccc(/C=N/NC(=O)CCn2nnc3ccccc32)cc1	13µM*	3%	1%	-4%	.
COc1ccccc1CNC(=O)CCC1N=C2c3ccccc3N=C(SCC(=O)NCCc3ccc(OC)c(OC)c3)N2C1=O (stereo unspecified)	-3%	.	.	.	.
COc1ccc(-c2nnc(SCc3cc(=O)c4cc(C)cc(C)c4[nH]3)n2C)cc1	-9%	.	.	.	.
O=C(Nc1cccnc1)c1ccccc1O	15µM*	18%	0%	13%	-15%
Cc1ccn2c(CN3CCOCC3)c(-c3ccccc3)nc2c1	?	20%	?	19%	20µM*
CCn1cc(C(=O)OCC(=O)c2cc(C)n(-c3ccccc3F)c2C)c(=O)c2ccc(C)nc21	?	1%	-6%	-1%	12%
O=C(Nc1ccc2oc(-c3cc(Br)ccc3Cl)nc2c1)c1ccc2ccccc2c1	-8%	.	.	.	-6%
COc1ccc(CNC(=O)CCc2nc3cccnc3n2Cc2ccccc2)cc1	-7%	.	.	.	2%
Cc1cc(OCC(=O)N2CCOCC2)ccc1NC(=O)c1ccccc1C	7.6µM*	?	.	20%	.
O=C(Nc1ccc(-c2nc3cccnc3s2)cc1)c1cccnc1Cl	1.7µM*	0.82µM*	0.79µM*	0.32µM*	.
COc1ccccc1NC(=O)COc1ccc2ccccc2c1	15µM*	2%	1%	2%	.
O=C(N/C=C/c1ccccc1)c1ccccc1	2.1µM*	?	1.3µM*	1.1µM*	.
C#CCn1c(=O)cc(C)c2ccccc21	2%	5%	0%	-2%	-8%
N#CCCn1c(=O)cnc2cnc(N3CCNCC3)nc21	.	.	.	.	-3%
O=C(COc1ccc2c(c1)OCO2)Nc1ccc(Cl)cn1	13µM*	?	3.5µM*	2µM*	.
Clc1ccc(-c2csc(N/N=C/c3cccnc3)n2)c(Cl)c1	-17%	7%	-8%	-4%	-53%
COc1cc(OC)cc(C(=O)Nc2ccc(-c3nc4cc(C(C)C)ccc4o3)cc2)c1	11µM*	.	.	.	-29%
O=C(NCCSCc1ccco1)Nc1cccc(Cl)c1	17µM*	10%	?	?	?
SMILES	FLuc modulator	ELG1 genotox	Rab9 prom act	NPC1 promoter act	SMN2 splice up
Cc1cc(C)nc(Nc2n[nH]c(COc3cccc4ccccc34)n2)n1	10%	0%	-16%	-27%	2%
Cc1cc2c(NC(=O)Nc3ccccc3)cccc2nn1	-15%	?	1%	-2%	.
CCN(CC)c1ccc(NC(=O)c2cc3c(=O)n4cccc(C)c4nc3n2C)c(C)c1	-2%	.	.	.	.
CCOC(=O)Cc1csc(N/N=C\c2cccc(Br)c2)n1	?	-1%	7%	11%	-1%
O=c1oc2ccccc2cc1-c1csc(NN=C2CCCCC2)n1	13µM*	14%	?	?	?
COC(=O)c1ccc(-c2ccc(/C=N/N3C(=O)C4C5C=CC(CC5)C4C3=O)o2)cc1 (stereo unspecified)	24µM*	-7%	3.2µM*	3.2µM*	5µM*
Cn1cc(CCNC(=O)c2ccc3nc(Cc4ccccc4F)oc3c2)cn1	5.4µM*	?	1.6µM*	2.5µM*	.
